# Only some compounds are listed: those with a hit (about 3.7% of all), similar ones and a draw of the others.
# Kir21 inh = blocks the mouse Kir2.1 inward-rectifier potassium channel | P35561 | HEK293-Kir2.1, FluxOR thallium flux fluorescence; active compounds read low | B-score at 10 µM | actives 0.85% (n = 310,000) | AID 1672;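 active means fluorescence ratio B-score at or below minus 3 SD of library scores, with starting-brightness B-score within 2 SD, cut at about -4.2 in these data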;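 further: channel flux triggered by added potassium and thallium sulfate stimulus; B-score of peak minus minimum fluorescence over baseline after thallium stimulus; more negative B-score means stronger Kir2.1 block with less thallium influx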
# CHT allo act = allosteric activators of human choline transporter CHT; AID 488977; B-score at 10 µM; actives 0.49% (n = 310,000); CHT-expressing cells, membrane potential dye, choline EC20; active compounds read high; LV-AA mutant CHT in HEK293 cells;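 active means initial fluorescence not abnormally high and integrated response B-score, plate-corrected, over 3 SD above library mean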
# CHT block = inhibitors of human choline transporter CHT; Q9GZV3; CHT-expressing cells, membrane potential dye, choline response; active compounds read low; B-score at 10 µM; actives 0.86% (n = 310,000);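 active means B-score over 3 SD under the library average, and starting fluorescence ratio not unusually high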;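 further: choline stimulus applied at its EC90 after an EC20 pre-addition; B-score computed on integrated fluorescence ratio after choline addition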
# TMEM16A act = activates or potentiates the mouse TMEM16A chloride channel. actives 0.3% (n = 340,000). B-score at 10 µM. HEK293 TMEM16A/YFP-H148Q/I152L, iodide quench fluorescence; active compounds read low;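 active means fluorescence-ratio B-score plate-corrected deviation score at least 3 library SD below zero, with starting fluorescence score within 5 deviations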;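 further: channel opened by trigger with iodide after compound preincubation; score built on the fluorescence ratio of max minus min over baseline; more negative score means more quench and so TMEM16A activation or potentiation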
# Target sequence (Q8BHY3 whole entry, looked up): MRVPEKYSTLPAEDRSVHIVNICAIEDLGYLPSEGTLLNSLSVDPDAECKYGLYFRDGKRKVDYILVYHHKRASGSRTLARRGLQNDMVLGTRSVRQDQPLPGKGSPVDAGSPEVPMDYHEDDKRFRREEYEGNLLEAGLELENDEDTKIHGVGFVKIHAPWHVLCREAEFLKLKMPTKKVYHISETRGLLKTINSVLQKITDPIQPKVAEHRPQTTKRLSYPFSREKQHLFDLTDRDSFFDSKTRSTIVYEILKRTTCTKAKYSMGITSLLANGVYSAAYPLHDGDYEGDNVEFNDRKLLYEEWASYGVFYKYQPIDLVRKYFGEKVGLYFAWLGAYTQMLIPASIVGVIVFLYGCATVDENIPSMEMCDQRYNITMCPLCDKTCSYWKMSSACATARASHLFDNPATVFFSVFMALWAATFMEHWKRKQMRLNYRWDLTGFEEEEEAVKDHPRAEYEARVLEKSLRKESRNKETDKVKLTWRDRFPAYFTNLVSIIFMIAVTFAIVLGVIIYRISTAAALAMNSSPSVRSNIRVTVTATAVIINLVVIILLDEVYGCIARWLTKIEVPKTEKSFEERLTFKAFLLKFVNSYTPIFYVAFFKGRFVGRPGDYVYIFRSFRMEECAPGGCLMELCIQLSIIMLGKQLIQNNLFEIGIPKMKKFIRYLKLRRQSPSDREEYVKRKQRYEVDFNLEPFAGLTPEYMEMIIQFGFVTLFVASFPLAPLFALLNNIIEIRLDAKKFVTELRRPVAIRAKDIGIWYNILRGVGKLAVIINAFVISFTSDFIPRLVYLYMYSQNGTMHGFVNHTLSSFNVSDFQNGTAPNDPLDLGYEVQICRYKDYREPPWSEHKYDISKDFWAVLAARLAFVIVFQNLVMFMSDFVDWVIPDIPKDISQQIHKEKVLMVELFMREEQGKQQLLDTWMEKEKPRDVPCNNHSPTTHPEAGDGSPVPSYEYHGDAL
# GPR7 antag = blocks human GPR7 receptor signaling | P48145 | AID 1861 | inhibition, % at 4.4 µM | GPR7-expressing cells, fluorescence antagonist assay | actives 1.1% (n = 290,000); in the data active means inhibition above about 16%, passing the limit was not always enough;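 further: cells stimulated with the agonist NPW; 0% = agonist with vehicle and 100% = vehicle without agonist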
# TMEM16A inh = inhibitors of mouse TMEM16A calcium-activated chloride channel; normalized B-score (activity score, 25-100; higher = stronger inhibition) at 10 µM; Q8BHY3; HEK293 TMEM16A/YFP iodide influx fluorescence, ionomycin; actives 1.2% (n = 310,000);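 active means ratio plate-corrected score three or more library SD toward inhibition, starting fluorescence score within five deviations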;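 further: score derived from kinetic fluorescence span divided by baseline fluorescence per well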
# TMEM16A reconf = reconfirmed blocker of mouse TMEM16A calcium-activated chloride channel; shares compounds with TMEM16A inh; HEK293 TMEM16A/YFP-H148Q, iodide quench fluorescence; ionomycin added to raise cell calcium; inhibition, % at 10 µM; actives 39% (n = 2,300); AID 652189;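 active means mean duplicate percent inhibition, scaled so buffer wells are 0 and the reference blocker 100, over three buffer SD above buffer mean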
# HEK293 Ca mobil = counter-screen for TMEM16A inhibitors: effect on calcium mobilization; shares compounds with TMEM16A inh; AID 652231; TMEM16A/YFP HEK293, Fluo4 calcium mobilization; calcium response (% of ionomycin), % at 10 µM; actives 2% (n = 2,300);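 active means duplicate-averaged calcium signal over 20% of the ionomycin maximum, relative to buffer baseline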;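 further: each well's signal is peak minus trough fluorescence divided by its pre-addition baseline; 0% = buffer wells and 100% = ionomycin wells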
# Parental YFP cnt = counter-screen for TMEM16A inhibitors: effect in parental YFP-HEK293 cells. shares compounds with TMEM16A inh. iodide YFP quench, ionomycin. YFP ratio F(max-min)/F0 at 10 µM. 2,300 tested, under 10 active;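 active means yellow fluorescent protein signal ratio exceeding the buffer control mean by over 5 SD of those controls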;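 further: ratio is mean of duplicate wells from kinetic YFP trace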
# ClC-1 inh = rat ClC-1 inhibition, TMEM16A specificity screen; shares compounds with TMEM16A inh; CHO ClC-1-YFP, iodide influx fluorescence quench; iodide control reads 0, buffer control 100; ratio percent, % at 10 µM; 2,300 tested, under 10 active; AID 652236;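 active means duplicate-mean ratio percent above the mean of iodide-only control wells, which defines zero, plus 5 of their SD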;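 further: higher percent means stronger block of ClC-1 iodide influx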
# * marks the source's active call; other numbers are inactive results; i = inactive; nt = no result given.
SMILES,Kir21 inh,CHT allo act,CHT block,TMEM16A act,GPR7 antag,TMEM16A inh,TMEM16A reconf,HEK293 Ca mobil,Parental YFP cnt,ClC-1 inh
COc1ccc(-c2cn(-c3ccccc3)c3[n+]2CCS3)cc1,-0.92,i,i,i,4,i,nt,nt,nt,nt
Cc1cc(C)c(C#N)c(SCc2ccccc2)n1,-0.46,i,i,i,-13,25*,i,i,-1.1,-10
CCn1c(=O)n(CC)c2cc(N3CCCC3)c(NC(=O)c3ccccc3OC)cc21,1.6,i,i,i,-17,i,nt,nt,nt,nt
COc1ccc(OCCSc2nc(C)nc3ccccc23)cc1,0.71,i,i,i,-4,25*,58%*,i,-1.1,-13
CC(C)c1ccc(NC(=O)CSc2nc3ccsc3c(=O)n2CCC(=O)O)cc1,0.81,i,i,i,-7,i,nt,nt,nt,nt
COc1ccc(Cc2noc(CN3CCN(c4ccc(Cl)cn4)CC3)n2)cc1OC,-0.12,i,i,i,0,100*,28%*,i,-0.99,6
Nc1ccc(C(=O)N/N=C/c2sc(N3CCOCC3)nc2-c2ccccc2)cc1,-2.4,i,i,i,-15,i,nt,nt,nt,nt
COc1cccc(NC(=S)N(CCCN2CCOCC2)C(C)c2cc3ccccc3o2)c1 (stereo unspecified),1.9,i,i,i,-6,i,nt,nt,nt,nt
COc1cc(C2c3c(oc4ccccc4c3=O)C(=O)N2Cc2ccco2)ccc1O (stereo unspecified),0.99,i,i,i,10,25*,i,i,-0.9,-4
COc1ccc(NC(=O)Nc2c(C)n(-c3ccccc3)c(=O)n2C)cc1OC,-2.9,i,i,i,16,i,nt,nt,nt,nt
CC(Sc1nnnn1C)C(=O)Nc1cc(S(=O)(=O)N2CCCCC2)ccc1Cl (stereo unspecified),nt,nt,nt,i,nt,nt,nt,nt,nt,nt
O=C(NCC1CCCO1)c1cccc(NS(=O)(=O)c2ccc(Br)cc2)c1 (stereo unspecified),-0.02,i,i,i,nt,i,nt,nt,nt,nt
COc1ccc(/C=C/c2nc(-c3ccccc3O)n[nH]2)cc1OC,-1.6,i,i,i,-2,25*,i,i,-0.99,-16
CCOC(=O)c1nnn(-c2nonc2-n2cccc2)c1CN1CCC(C)CC1,-1.4,i,i,nt,-13,100*,18%*,i,-1.2,-3
CCSc1nnc(-c2cc(Br)ccc2N=Cc2c(C)[nH]n(-c3ccccc3)c2=O)c(=O)[nH]1,2.6,i,i,i,6,100*,21%*,20%*,-0.97,-22
CCCCOC(=O)Nc1ccc(N2CCCCC2)cc1,-3.9,i,i,i,-3,i,i,i,-1.1,-4
COc1cc(CN2CCC(n3nccc3NC(=O)C3CC3)CC2)cc(OC)c1,2.4,i,i,i,-14,i,nt,nt,nt,nt
CCOC(=O)c1cnc(-n2nc(C)cc2C)nc1NC1CCCC1,-0.06,i,i,i,12,25*,54%*,i,-0.95,-38
COc1cccc(C(=O)Nc2ccc(C(=O)c3ccccc3)cc2)c1,1,i,i,i,8,100*,26%*,i,-1.1,-18
O=c1c(/C=N/N2CCOCC2)c(C(F)(F)F)[nH]n1-c1ccccc1,0.48,i,i,i,-12,i,nt,nt,nt,nt
OCCNc1cc(Cl)ncn1,0.01,i,i,i,-17,i,nt,nt,nt,nt
Cc1cccc(C)c1-n1c(SCC(=O)N2CC(=O)Nc3ccccc32)nc2ccccc2c1=O,-0.91,i,i,i,16,i,nt,nt,nt,nt
CCCCSc1nnc2c(n1)[nH]c1ccccc12,-0.67,i,i,i,9,25*,i,i,-1.2,-10
CN1/C(=C\C(=O)c2ccco2)C(C)(C)c2ccccc21,0.46,i,i,i,24,i,26%*,i,-0.68,-2
Cn1cccc1/C=C1/SC(=S)N(CC(=O)O)C1=O,-0.67,i,i,i,-12,i,i,i,-0.69,-8
SMILES,Kir21 inh,CHT allo act,CHT block,TMEM16A act,GPR7 antag,TMEM16A inh,TMEM16A reconf,HEK293 Ca mobil,Parental YFP cnt,ClC-1 inh
CCN1CCc2c(sc(N)c2C(N)=O)C1,-2.1,i,i,i,-4,i,27%*,i,-1.1,-4
CC(C)CN1CCN(Cc2cccn2-c2ccccn2)CC1CCO (stereo unspecified),-0.02,i,i,i,-3,i,nt,nt,nt,nt
Cc1cc(N2CCOCC2)cc(C)[n+]1[O-],0.27,i,i,i,-3,25*,i,i,-0.95,-10
Cc1ccc(CNC(=O)CCS(=O)(=O)c2ccc3c(c2)NC(=O)C(C)S3)cc1 (stereo unspecified),1.2,i,i,i,-3,i,nt,nt,nt,nt
Cc1ccc(Cn2ccc(-c3cnc(-c4ccccc4)s3)n2)cc1,-0.36,i,i,i,-10,100*,20%*,i,-1,-6
Cn1c(SCC2CCCO2)nnc1-c1cccc([N+](=O)[O-])c1 (stereo unspecified),0.01,i,i,i,-6,i,nt,nt,nt,nt
O=C(CNC(c1ccccc1)c1ccccc1)Nc1ccccc1Br,-0.87,i,i,i,1,i,nt,nt,nt,nt
CC(=O)c1ccc(NC(=S)NC(C)CCc2ccccc2)cc1 (stereo unspecified),-0.12,i,i,i,-6,25*,i,i,-1.1,-1
CSC(=NC#N)N1CCN(c2ccc([N+](=O)[O-])cc2)CC1,-0.29,i,i,i,2,i,nt,nt,nt,nt
Fc1ccc2[nH]c3c(NCc4ccccc4)ncnc3c2c1,-2.5,i,i,i,28,100*,66%*,i,-1,-26
C=CCN1C(=O)S/C(=C/c2ccsc2)C1=O,-1.3,i,i,i,-9,i,nt,nt,nt,nt

# Assay outcomes as filed in PubChem BioAssay.
